High-throughput results as filed in PubChem BioAssay.
Pol eta inh: inhibitors of human DNA polymerase eta. Q9Y253. recombinant Pol eta, fluorescent DNA replication assay. Potency, µM (top dose mostly 114 µM), without a hit: at the top dose activity change, negative = inhibition, actives largely listed as inhibitors. hit rate 1.2% among 390,000. AID 588591; also: % is scaled to controls: 0 for no effect and ±100 for the full control effect
Target sequence (Q9Y253 whole entry, looked up): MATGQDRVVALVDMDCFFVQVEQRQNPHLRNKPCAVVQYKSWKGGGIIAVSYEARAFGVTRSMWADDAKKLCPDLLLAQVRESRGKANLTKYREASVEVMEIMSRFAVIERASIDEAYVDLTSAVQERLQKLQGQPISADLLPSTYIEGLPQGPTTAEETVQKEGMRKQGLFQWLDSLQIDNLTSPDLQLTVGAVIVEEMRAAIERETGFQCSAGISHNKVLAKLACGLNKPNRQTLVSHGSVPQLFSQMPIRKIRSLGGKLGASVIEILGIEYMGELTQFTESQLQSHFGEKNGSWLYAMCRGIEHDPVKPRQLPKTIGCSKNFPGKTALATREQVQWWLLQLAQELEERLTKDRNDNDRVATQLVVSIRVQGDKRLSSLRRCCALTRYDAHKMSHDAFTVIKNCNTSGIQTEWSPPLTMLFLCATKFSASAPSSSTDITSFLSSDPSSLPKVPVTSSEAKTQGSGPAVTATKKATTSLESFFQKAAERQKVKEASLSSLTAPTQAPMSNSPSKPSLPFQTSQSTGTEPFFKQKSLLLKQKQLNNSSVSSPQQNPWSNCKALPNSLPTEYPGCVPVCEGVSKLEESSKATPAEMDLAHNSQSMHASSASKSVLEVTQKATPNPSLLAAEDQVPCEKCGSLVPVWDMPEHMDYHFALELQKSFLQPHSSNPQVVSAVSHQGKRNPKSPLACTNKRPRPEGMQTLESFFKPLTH
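Pol eta (10 nM) was preincubated with compounds for 15 min at room temperature, after which fluorescent replication substrate (50 nM final) was added to start the reaction. Fluorescence was read kinetically at 0 and 10 min.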
Pol kappa inh: DNA polymerase kappa (human) inhibition | Potency, µM (series often up to 107 µM), for inactives: at the highest dose activity, negative = inhibition, hits mostly inhibitors | hit rate 0.53% among 400,000 | purified Pol kappa, fluorescent DNA synthesis assay, 10 min | Q9UBT6; also: % is scaled to controls: 0 for no effect and ±100 for the full control effect
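Fluorescent qHTS in 1536-well format: enzyme (10 nM) and compound sat 15 min at room temperature before 50 nM substrate (final) was added. Signal taken at 0 and 10 min; no-enzyme buffer wells were negative controls.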
POLI inh: inhibitors of human DNA polymerase iota; Q9UNA4; Pol iota fluorescent replication assay, 10 min; Potency, µM (titrated, usually from 115 µM), for the others: at the highest dose activity, negative = inhibition, usual class: inhibitors; hit rate 1% among 390,000; AID 588590
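Fluorescent replication assay read twice, at 0 min and 10 min after adding 50 nM (final) substrate. Enzyme (10 nM) and compounds were first incubated 15 min at room temperature; enzyme-free buffer wells were negative controls.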
POLB inh: blocks human DNA polymerase beta activity; Potency, µM (doses to about 114 µM), for the others: at the top dose activity change, negative = inhibition, most hits filed as inhibitors; hit rate 1.3% among 340,000; Pol beta primer extension/strand displacement, fluorescence kinetic; also: % is scaled to controls: 0 for no effect and ±100 for the full control effect
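Pol beta (10 nM) and compounds were preincubated 15 min at room temperature, then 50 nM substrate (final) started primer extension/strand displacement. Reads were taken at 0 and 10 min; concentration-response data were fitted to a four-parameter Hill equation.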
WRN helicase inh: WRN helicase (human) inhibition | WRN helicase unwinding, fluorescent forked duplex, kinetic | Potency, µM (series often up to 114 µM), for the others: top-dose activity change, negative = inhibition, usual class: inhibitors | hit rate 0.46% among 360,000 | AID 651768; also: % is scaled to controls: 0 for no effect and ±100 for the full control effect; nearly all actives have a fitted effect of over 55% in size
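Primary qHTS, 1536-well format. 20 nM WRN + compound, 15 min RT; start with 100 nM forked fluorophore/quencher duplex, 2 mM ATP (final); kinetic read ex 525/em 598 nm.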
* marks the source's active call; other numbers are inactive results; u = inconclusive; x = no result shown; ! = not active in a repeat; [ ] = remark or other dose. Most compounds without a hit are left out; they make up all but 2.3% or so of the library. Calls follow the shape of the dose curve; as a rule, active = well fitted curve in the direction sought with a large enough effect; inconclusive = small, poorly fitted or top-dose-only effect, or another doubt; inactive = no such curve, though single readings can be large; an effect the other way counts as inactive or inconclusive. Potency is read from the fitted curve at half-maximal effect.

SMILES | Pol eta inh | Pol kappa inh | POLI inh | POLB inh | WRN helicase inh
COc1cc(OC)c(OC)cc1/C=C/c1cc[n+](C)c2ccccc12 | x | 89µM* | 71µM* | x | x
CC1=CC(=O)CC2C1(C)CCC(C)C2(C)CCC(C)CC(=O)O (centres undefined) | 79µM* | -28% | 89µM* | 45µM* | -4%[11.6 µM]
CN(C)c1ccc(CNC(=O)CCS(=O)(=O)c2ccc3c(c2)n(C)c(=O)c(=O)n3C)cc1 | -16% | 0% | 5% | 25µM* | -10%
C#CC(C)OC(=O)Nc1cccc(Cl)c1 (centres undefined) | x | 3%[60.1 µM] | x | x | x
O=C(Cn1ncc2c3ccccc3n(Cc3cccc(Cl)c3)c2c1=O)NCCCc1ccccc1 | -24% | u | u | 28µM* | x
CCOc1cc(C2Nc3cccc4cccc(c34)N2)ccc1O | 79µM* | -8% | u | 1% | -9%
O=C(CCC1CC(=O)Nc2ccccc21)NCc1ccccc1 (centres undefined) | 89µM* | -21% | u | -11% | -11%
CCc1cc2c(-c3ccccc3)cc(=O)oc2cc1OCC(C)=O | 4% | -11% | 59% | 24% | -33%
CCCCN(CC)C(=O)c1nn(C)c2c1CSc1ccccc1-2 | -19% | 3% | -2% | -24% | x
Cc1cc(NC(=O)CSc2nnc(-c3cccc(F)c3)n2N)no1 | -19% | -5% | 71µM* | x | -5%
O=C(Nc1cccc(C(F)(F)F)c1)c1cc2ccc3cccnc3c2[nH]1 | -12% | 10% | u | 30% | x
CN1C(=O)C(C)(C)c2cc(S(=O)(=O)N3CCN(c4cccc(Cl)c4)CC3)ccc21 | 0% | -36% | u | 14µM* | -21%
O=c1ccc2cc3c4c(c2o1)CCCN4CCC3 | u | -33% | u | 0% | -20%
CN1C2CCC1/C(=C\c1ccc(F)cc1)C(=O)/C2=C/c1ccc(F)cc1 | -5% | 0% | 11% | -1% | 1%
O=C(NCc1ccco1)c1ccc(S(=O)(=O)N2CCCCC2)cc1 | -4% | -7% | -12% | 3% | -10%
CCOC(=O)C1=C(O)/C(=C/c2cn(CC(=O)NCC3CCCO3)c3ccccc23)SC1=Nc1ccc(C)cc1 (centres undefined) | 14µM* | -18% | u | x | -14%
COc1cc(N=c2ssnc2Cl)c(OC)cc1Cl | -15% | 9% | 20µM* | 25% | 56µM*!
COc1ccc(-n2nc3c(N4CCCC(C(=O)NCc5ccc(C)cc5)C4)nnc(C)c3c2C)cc1 (centres undefined) | u | -11%[60.1 µM] | 10% | 16µM* | x
C#CCOCCOCCOCCNc1nc(N2CCN(C(=O)CCCCCCCCCCNC(=O)[C@H](CCCCN)n3cc(CCO)nn3)CC2)nc(N2CCN(C(=O)CCCCCCCCCCNC(=O)[C@H](CCCCN)n3cc(CCCC(=O)O)nn3)CC2)n1 | -21% | 12% | u | x | 21%
CCCc1cc2c(-c3ccccc3)cc(=O)oc2cc1OCc1ccc(C(=O)O)o1 | 79µM* | -12% | -11% | u | -2%[11.6 µM]
CCOc1cc(/C=C2/C(=N)N3C(=NC2=O)SN=C3S(=O)(=O)C(C)C)ccc1OC(=O)c1ccco1 | 45µM* | -10% | 4% | -1% | -26%[11.6 µM]
CCC(C)n1c(=O)c2sccc2n2c(CCCC(=O)Nc3ccc(F)cc3)nnc12 (centres undefined) | u | -2% | -7% | 22% | x
Cc1csc(C(=O)O)c1-n1cccc1 | 18µM* | -18% | u | 22µM* | -12%[57.1 µM]
NC(=O)c1ccsc1NC(=O)COC(=O)CNC(=O)c1cccc([N+](=O)[O-])c1 | 35µM* | -23% | u | x | 0%[11.6 µM]
Cc1cccc(NC(=O)C2CCCN2S(=O)(=O)c2ccc3nc(-c4ccccc4)[nH]c3c2)c1 (centres undefined) | 79µM* | u | u | u | x
